The structures appear in SMILES notation. Potency and affinity values are given separately. Calls of active or inactive are those of the source.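 Rule for the calls: active = falling ATP light signal with a fitted half-maximal concentration at most twice the highest valid tested dose; inconclusive = flat fit with moderate signal loss, or poor fit; inactive = the rest.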

The assay in a line: HepG2 hepatoma cell cytotoxicity, dose response, cytotoxicity control, CellTiter-Glo luminescence, dry powder, set 3 (AID 720594). Particulars: HepG2 viability, ATP luminescence, 72 h; series mostly up to 26 µM.
Take `Cc1ccc(C(=O)Nc2nc(-c3ccccc3)cs2)o1`: the call was inactive.

With `O=C(Nc1nnc(C2=COCCO2)o1)c1ccc(S(=O)(=O)N2CCCCC2)cc1`, the molecule was classed as inactive. For the molecule `CC1CC(C)CN(S(=O)(=O)c2ccc(C(=O)Nc3nnc(C4=COCCO4)o3)cc2)C1` (stereo not drawn), the result was inactive.

As for `COC(=O)Cc1cc(=O)n(-c2nc3ccccc3[nH]2)[nH]1`, the call was inactive.

Take `Cc1ccc(S(=O)(=O)CCc2nnc(NC(=O)c3ccccc3)s2)cc1`: the molecule was called inactive. With `O=C(CSc1ccc(-c2ccccn2)nn1)Nc1ccccc1` the entry was “inactive”; with `CC1CCN(S(=O)(=O)c2ccc(C(=O)Nc3nnc(-c4ccccn4)o3)cc2)CC1`, “inactive”; with `COC(=O)c1ccc(NC(=O)CSc2ccc(-c3ccccn3)nn2)cc1`, “inactive”. With `O=C(CSc1ccc(-c2ccccn2)nn1)NC1CCCCC1`, the result was inactive. `O=C(Nc1nc(-c2ccccn2)cs1)c1ccc(S(=O)(=O)N2CCOCC2)cc1`: the molecule was called inactive. With `CC1CCN(S(=O)(=O)c2ccc(C(=O)Nc3nnc(C4CC4)o3)cc2)CC1` the entry was “inactive”; with `Nc1nc(-c2ccccn2)nc(N)c1Cc1ccc(Cl)cc1Cl`, “inactive”. Take `Cc1ccc(C(=O)Nc2nc(-c3ccccn3)cs2)o1`: the result was inactive.

In the case of `FC(F)(F)c1cc(-c2nn[nH]n2)cc(C(F)(F)F)c1`, the molecule was classed as inactive. As for `CC(C)CC(=O)NC(c1cccs1)c1ccc2cccnc2c1O` (stereo not drawn), the outcome was inactive. `CC(C)Cc1nnc(NC(=O)c2cccc(S(=O)(=O)N3CCOCC3)c2)s1`: the outcome was inactive. With `c1ccc(-c2nc(-c3ccncc3)n[nH]2)nc1`, the call was inactive. The value for `O=C(Nc1nc(-c2ccncc2)cs1)c1ccco1` was “inactive”; that for `O=C(CSc1n[nH]c(-c2ccccn2)n1)Nc1ccc(Cl)cc1` was “inactive”. As to `O=C(Nc1nnc(-c2ccc(F)cc2)o1)c1ccc(S(=O)(=O)N2CCCCC2)cc1`, the call was inactive.

With `Cc1cccc(NC(=O)CSc2ccc(-c3ccccn3)nn2)c1C`, the molecule was classed as inactive. With `CCCCC(=O)NC(c1ccco1)c1ccc2cccnc2c1O` (stereo not drawn) the entry was “inactive”; with `Cc1ccc(C(=O)Nc2nc(-c3ccccn3)cs2)cc1S(=O)(=O)N1CCOCC1`, “inactive”; with `O=C(Cc1ccccc1)NC(c1ccco1)c1ccc2cccnc2c1O` (stereo not drawn), “inactive”. In the case of `Cc1nnc(NC(=O)c2ccc(S(=O)(=O)N3CCCCC3)cc2)o1`, the result was inactive. `Cc1c(C(=O)N(C)C)sc2nc(-c3ccccn3)[nH]c(=O)c12`: the result was inactive. As to `O=C(CSc1ccc(-c2ccccn2)nn1)Nc1nccs1`, the outcome was inactive. `CC1CCN(S(=O)(=O)c2ccc(C(=O)Nc3nnc(-c4ccno4)o3)cc2)CC1`: the call was inactive. The value for `O=C(CSc1ccc(-c2ccccn2)nn1)N1CCCC1` was “inactive”. With `CCc1cc2c(=O)[nH]c(-c3ccccn3)nc2s1`, the molecule was called inactive. With `CC1CCN(S(=O)(=O)c2ccc(C(=O)Nc3nnc(-c4ccco4)o3)cc2)CC1` the entry was “inactive”. Turning to `O=C(Nc1nc(-c2ccncc2)cs1)c1cccc(S(=O)(=O)N2CCOCC2)c1`, the call was inactive. `O=C(Nc1nc(-c2ccccn2)cs1)c1ccco1`: the molecule was classed as inactive.

These data come from PubChem BioAssay AID720594 (Broad Institute, 2013).
